Source: PubChem BioAssay (Tox21)
Where “and” joins values, the source holds several entries; their conditions need not be identical. Identical values can stand only once. Results filed as inconclusive are left out. A call without a number means that no potency is given here. Values without a mark were called inactive. Calls of active or inactive are those of the source. The call rests on the fitted dose curve.

What follows are compounds tested against Beta-2 adrenergic receptor (Homo sapiens) (UniProt P07550) (assay: Adrenergic beta2 receptor (ADRB2) small molecule antagonists, cell-based qHTS assay (AID 1963592; further: nearly all actives have a fitted effect of over 50% in size)). Conditions: CHO-ADRB2 cells, isoproterenol-stimulated cAMP HTRF ratio, 0.5 h; series mostly up to 92.4 µM.
Beta-2 adrenergic receptor (Homo sapiens), sequence (P07550 whole entry, looked up): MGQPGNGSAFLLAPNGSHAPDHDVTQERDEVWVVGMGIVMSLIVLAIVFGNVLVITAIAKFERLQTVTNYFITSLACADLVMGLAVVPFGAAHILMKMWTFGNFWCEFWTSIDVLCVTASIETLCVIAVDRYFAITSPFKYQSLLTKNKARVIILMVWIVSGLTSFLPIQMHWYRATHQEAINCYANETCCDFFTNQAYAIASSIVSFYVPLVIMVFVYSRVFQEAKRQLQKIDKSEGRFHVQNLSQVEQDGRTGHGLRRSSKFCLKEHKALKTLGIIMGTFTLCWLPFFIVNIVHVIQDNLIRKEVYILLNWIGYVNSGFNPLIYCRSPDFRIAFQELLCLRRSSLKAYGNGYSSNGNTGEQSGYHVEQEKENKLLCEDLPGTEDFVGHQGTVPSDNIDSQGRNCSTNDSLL
Excerpt: U.S. Tox21 Program National Center for Advancing Translational Sciences [NCATS] Division of Preclinical Innovation [DPI] U.S. Environmental Protection Agency [EPA] National Institutes of Environmental Health Sciences [NIEHS] National Toxicology Program [NTP] U.S. Food and Drug Administration [FDA] Tox21 Assay Overview: Beta adrenergic receptors (Beta-ARs) belong to the G-protein coupled receptor (GPCR) superfamily, includes three subtypes - beta1, beta2, and beta3. Beta1-AR is the predominant receptor subtype expressed in the heart, and beta2-AR is expressed in the kidney, lung, blood vessel and in the heart, and beta3 is found in the adipocytes. Beta1 and 2 ARs couple to Gs protein and elevate cyclic adenosine mono phosphate (cAMP), which activates protein kinase A and leads to the downstream signaling responsible for the physiological actions. Beta-AR agonists or antagonists are the most prescribed therapeutic agents for heart failure and asthma, and these were one of the first target receptors for the rational drug design. Tox21 10K compound library was screened using the cAMP-Gs dynamic assay (Cisbio Bioassays, Shelton, CT) to identify agonists/antagonists of the Gs-coupled human adrenergic, beta2 receptor (ADRB2) in the CHO-ADRB2 cell line (Codex BioSolutions, Inc. Gaithersburg, MD), which stably over-expresses ADRB2. The principle of cAMP-Gs dynamic assay is based on HTRF technology, which facilitates the fluorescence resonance energy transfer (FRET) between donor Europium cryptate and acceptor d2-labeled cAMP. The cAMP generated within cells competes with the red acceptor, d2-labled cAMP, for binding to the monoclonal anti-cAMP-cryptate (Europium donor). An increase in intracellular cAMP leads to the disruption of FRET signal, and the signal is inversely proportional to the cAMP concentration. Propranolol HCl (Sigma-Aldrich, St. Louis, MO) was used as a positive control in the screening.
Tox21 Assay Protocol Summary: CHO-ADRB2 cells were dispensed at 1,000/well in 4uL assay medium into white/solid 1536-well plates (Greiner Bio-One North America Inc., Monroe, NC) using a Multidrop Combi dispenser (ThermoFisher Scientific, Waltham, MA). The assay plates were incubated at 37C and 5% CO2 for an overnight (18-20hr). Then positive control and test compounds dissolved in DMSO were transferred to the assay plates at 23nL using a Pintool station (Wako, San Diego, CA). Following the compound and positive control transfer, 1uL agonist-stimulation mix containing 1nM Isoproterenol HCl, 100uM IBMX and 25uM Ro-20-1724 was added to each well of the assay plates using BioRAPTR Flying Reagent Dispenser (FRD, Beckman Coulter, Brea, CA). The assay plates were incubated at room temperature for 0.5hr. Then 2.5ul each d2-labled cAMP and anti-cAMP-cryptate solutions were added separately to each well of the assay plates using an FRD and the assay plates were incubated at room temperature for 1hr. The fluorescence signal was measured at two different wavelengths (665nm and 615nm) using an Envision plate reader (Perkin Elmer, Shelton, CT). Data were expressed as the ratio of 665 nm/615 nm.
Potency means the concentration at half of the fitted maximal effect.

Row | SMILES | Potency | activity change, negative = inhibition
1 | C[C@H]1C[C@H](O)c2ccsc2S1(=O)=O | inactive | 
2 | COc1ccc(N)c(C)c1 | inactive | 
3 | Cc1ccc(C(=O)O)cc1 | inactive | 
4 | c1ccc(Nc2cccc3ccccc23)cc1 | inactive | 
5 | CC(C)C(=O)Nc1cccc(C2CN3CCSC3=N2)c1 (stereo not given) | inactive | 
6 | CCCC[C@H]1CN(CC2CCOCC2)C(=O)OC12CCN(C1(C)CCN(C(=O)c3c(C)ncnc3C)CC1)CC2 | inactive | 
7 | COC(OC)C(C)c1ccccc1 (stereo not given) | inactive | 
8 | CCC(C)CO (stereo not given) | inactive | 
9 | CC(C)CCO | inactive | 
10 | CCC(CO)CO | inactive | 
11 | O=C(Oc1ccccc1)c1ccccc1 | inactive | 
12 | Cc1c(C(=O)c2c[nH]n(C)c2=O)ccc(S(C)(=O)=O)c1C1=NOCC1 | inactive | 
13 | COCC(O)CO (stereo not given) | inactive | 
14 | Cc1ccc(S(=O)(=O)NC(=O)NC2CCCCCCC2)cc1 | inactive | 
15 | C1COC1 | inactive | 
16 | BrC1CCC(Br)C(Br)CCC(Br)C(Br)CCC1Br (stereo not given) | inactive | 
17 | C=CCS(=O)(=O)O | inactive | 
18 | O=C1OC2(c3ccccc31)c1cc(Br)c(O)c(Br)c1Oc1c2cc(Br)c(O)c1Br | 62 µM (active) and 62.8 µM (active) and 21.1 µM (active) | 
19 | O=c1cc(CO)occ1O | inactive | 
20 | CC(C)CCOC(=O)c1ccccc1 | inactive | 

Row | SMILES | Potency | activity change, negative = inhibition
21 | ClC(c1ccccc1)(c1ccccc1)c1ccccc1 | inactive | 
22 | CCOCCOC(=O)/C=C/c1ccc(OC)cc1 | inactive | 
23 | O=S1(=O)OC(c2ccc(O)cc2)(c2ccc(O)cc2)c2ccccc21 | inactive | 
24 | OCc1ccccc1 | inactive | 
25 | O=C(O)c1ccccc1C(c1ccc(O)cc1)c1ccc(O)cc1 | inactive | 
26 | CC[C@]1(O)C[C@@H]2CN(CCc3c([nH]c4ccccc34)[C@@](C(=O)OC)(c3cc4c(cc3OC)N(C)[C@H]3[C@@](O)(C(=O)OC)[C@H](OC(C)=O)[C@]5(CC)C=CCN6CC[C@]43[C@@H]65)C2)C1 | inactive | 
27 | CC1CC(OC(=O)c2ccccc2O)CC(C)(C)C1 (stereo not given) | inactive | 
28 | CC(=O)OCCCc1ccccc1 | inactive | 
29 | CCC(C)(C)C1CCC(=O)CC1 | inactive | 
30 | CC(C)(N=C=O)c1cccc(C(C)(C)N=C=O)c1 | inactive | 
31 | Cc1ccc(S(=O)(=O)NC2CCCCC2)cc1 | inactive | 
32 | CC(=O)OCC1=C(C(=O)O)N2C(=O)[C@@H](NC(=O)Cc3cccs3)[C@H]2SC1 | inactive | 
33 | Oc1ccc2c(c1)OC[C@@H](N1CCC(O)(c3ccc(F)cc3)CC1)[C@H]2O | inactive | 
34 | CC(O)C(C)O (stereo not given) | inactive | 
35 | O=C(O)CN(CCCN(CC(=O)O)CC(=O)O)CC(=O)O |  | 0.405% [at 19 µM]
36 | O=S(=O)(O)CCCN1CCOCC1 | inactive | 
37 | C/C(=N\O)[C@@H](C)NCC(C)(C)CN[C@H](C)/C(C)=N/O | inactive | 
38 | Cc1ccc(-c2ccccc2)cc1 | inactive | 
39 | CC(C)CC(C)O (stereo not given) | inactive | 
40 | C(/C=C/C=C/Nc1ccccc1)=Nc1ccccc1 | inactive | 
